From PubChem BioAssay (EPA / NIEHS)
Records with an inconclusive call do not appear. A structure can be active in one record and inactive in another. The source made the active and inactive calls. How the source made its calls, unless noted: active means hit-call score of the fitted dose curve at least 0.9, where 1 is the maximum; inconclusive means response in the unintended direction; inactive means score below 0.9.

Key:
[1] = system: Sodium/Iodide Symporter (NIS), SLC5A5 (gene 6528); test: CPHEA_Stoker_NIS_Inhibition_RAIU: CPHEA's Radioactive Iodide Uptake (RAIU) Assay for Sodium/Iodide Symporter (NIS) Inhibition, Stoker and Laws Labs (AID 2283841)
Method in brief: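 HEK293T cells stably expressing human NIS (hNIS-HEK293T-EPA) were exposed to test chemicals at 0.001–100uM (0.5% final DMSO) with 125I at a final 329pM in HBSS/10mM HEPES pH 7.4. After 2 hours at room temperature and ice-cold washes, intracellular 125I was counted as CPM and normalized to DMSO wells.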

[2] = CPHEA_Stoker_NIS_Cytotoxicity: Cytotoxicity Assessment for CPHEA's Radioactive Iodide Uptake (RAIU) Assay for Sodium/Iodide Symporter (NIS) Inhibition, Stoker and Laws Labs (AID 2283897);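 on AC50: active means loss of ATP signal versus DMSO meaning cytotoxicity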
Method in brief: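 hNIS-HEK293T-EPA human kidney cells were exposed for 2 hours at room temperature to test chemicals (0.001–100uM, 0.5% final DMSO) in HEPES-buffered HBSS, pH 7.4. Viability was read as ATP content by luciferase bioluminescence, loss of signal versus DMSO.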

[3] = ATG_XTT_Cytotoxicity_XSP2: Cytotoxicity Assessment in the Attagene TRANS-FACTORIAL Multi-Species (XSP2) HepG2 Assay (AID 2283837)
Method in brief: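 HepG2 cells, transiently transfected with multiple reporter constructs, exposed to chemical for 24 h. Cell number assessed with XTT fluorescence read-out; loss of signal fitted relative to DMSO.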

[4] = target: human Thyroid hormone Receptor alpha (TRa), THRA (gene 7067) (UniProt P10827); test: ATG_hTRa_XSP2: Attagene TRANS-FACTORIAL Multi-Species (XSP2) HepG2 Assay for human Thyroid hormone Receptor alpha (TRa) (AID 2283838)
Sequence of human Thyroid hormone Receptor alpha (TRa), THRA (gene 7067) (P10827 whole entry, looked up, the tested form may be a part): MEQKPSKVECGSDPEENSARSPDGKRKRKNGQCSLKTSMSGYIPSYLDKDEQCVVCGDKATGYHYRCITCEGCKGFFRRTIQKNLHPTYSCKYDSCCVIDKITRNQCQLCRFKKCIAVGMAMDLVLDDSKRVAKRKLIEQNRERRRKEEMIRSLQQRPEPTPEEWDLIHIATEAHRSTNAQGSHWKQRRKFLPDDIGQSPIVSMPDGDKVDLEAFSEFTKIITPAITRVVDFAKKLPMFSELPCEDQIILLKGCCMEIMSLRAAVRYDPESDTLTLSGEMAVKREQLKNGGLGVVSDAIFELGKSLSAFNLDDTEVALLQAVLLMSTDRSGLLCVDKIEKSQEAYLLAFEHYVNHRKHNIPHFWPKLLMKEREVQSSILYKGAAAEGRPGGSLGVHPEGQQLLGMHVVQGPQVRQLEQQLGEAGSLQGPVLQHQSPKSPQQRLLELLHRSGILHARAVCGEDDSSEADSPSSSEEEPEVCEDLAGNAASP
Method in brief: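 HepG2 cells transiently transfected with multiplexed GAL4-UAS reporter units and exogenous NR-GAL4 chimeras; 24 h chemical exposure with 3 nM 6-alpha-fluorotestosterone and 1.5 nM norgestrel present. Reporter mRNA measured by RT-PCR, FAM labelling, HpaI digestion, capillary electrophoresis; gain-of-signal versus DMSO.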

[5] = target: frog Thyroid hormone Receptor alpha (TRa), thra-a (gene 397942) (UniProt P15204); test: ATG_frTRa_XSP2: Attagene TRANS-FACTORIAL Multi-Species (XSP2) HepG2 Assay for frog Thyroid hormone Receptor alpha (TRa) (AID 2283839);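 on AC50: AC50 reflects induction of frog TRa-driven reporter mRNA above DMSO baseline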
Sequence of frog Thyroid hormone Receptor alpha (TRa), thra-a (gene 397942) (P15204 whole entry, looked up, the tested form may be a part): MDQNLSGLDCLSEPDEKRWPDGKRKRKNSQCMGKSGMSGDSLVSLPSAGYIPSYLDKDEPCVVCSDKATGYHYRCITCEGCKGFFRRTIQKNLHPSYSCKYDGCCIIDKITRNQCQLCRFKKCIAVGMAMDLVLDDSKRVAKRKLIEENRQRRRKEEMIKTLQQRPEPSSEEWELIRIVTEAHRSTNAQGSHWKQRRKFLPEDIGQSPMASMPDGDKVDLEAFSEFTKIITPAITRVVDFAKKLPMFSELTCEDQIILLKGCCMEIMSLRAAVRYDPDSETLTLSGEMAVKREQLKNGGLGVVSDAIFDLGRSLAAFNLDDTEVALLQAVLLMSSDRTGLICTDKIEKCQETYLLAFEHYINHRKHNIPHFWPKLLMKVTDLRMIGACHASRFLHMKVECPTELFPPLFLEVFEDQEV
Method in brief: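 Reporter transcripts were measured by RT-PCR with capillary electrophoresis after 24 h dosing of HepG2 carrying transiently transfected multi-reporter units, including a chimeric frog TRa-GAL4 construct. Activity was taken as increase over DMSO vehicle.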

[6] = target: human Thyroid hormone Receptor beta (TRb), THRB (gene 7068) (UniProt P10828); test: ATG_hTRb_XSP2: Attagene TRANS-FACTORIAL Multi-Species (XSP2) HepG2 Assay for human Thyroid hormone Receptor beta (TRb) (AID 2283840);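 further: actives raise reporter mRNA so potency reflects agonist-like gain of signal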
Sequence of human Thyroid hormone Receptor beta (TRb), THRB (gene 7068) (P10828 whole entry, looked up, the tested form may be a part): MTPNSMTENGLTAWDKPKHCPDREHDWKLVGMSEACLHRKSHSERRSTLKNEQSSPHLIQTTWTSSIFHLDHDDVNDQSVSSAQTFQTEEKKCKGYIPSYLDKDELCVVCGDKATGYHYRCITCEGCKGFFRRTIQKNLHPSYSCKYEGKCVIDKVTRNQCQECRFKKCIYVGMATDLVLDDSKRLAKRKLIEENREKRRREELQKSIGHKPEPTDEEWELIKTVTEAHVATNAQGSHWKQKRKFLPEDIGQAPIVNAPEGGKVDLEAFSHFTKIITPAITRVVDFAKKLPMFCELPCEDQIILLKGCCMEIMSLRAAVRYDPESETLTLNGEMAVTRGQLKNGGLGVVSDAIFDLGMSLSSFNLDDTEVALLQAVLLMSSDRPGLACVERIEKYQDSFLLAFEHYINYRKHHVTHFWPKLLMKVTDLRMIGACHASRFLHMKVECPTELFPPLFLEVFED
Method in brief: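 Activity of exogenous human TRb–Gal4 fusion measured by reporter mRNA from RT-PCR and capillary electrophoresis, 24 h after dosing transfected HepG2. 6-alpha-fluorotestosterone (3 nM) and norgestrel (1.5 nM) present. Gain-of-signal fit relative to DMSO.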

[7] = CEETOX_H295R_11DCORT_noMTC: CeeTox H295R High-throughput Steroidogenesis Assay for 11-Deoxycortisol (11DCORT), maximum tolerated concentration (MTC) filtered results only (AID 2283911; active means hit-call score of the fitted dose curve at least 0.9, where 1 is the maximum; inactive means score below 0.9); settings: actives raise or lower the signal
Method in brief: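 Values carry no filtering for maximum tolerated concentration: medium from forskolin-primed (10 uM, 48 h) H295R cells after 48 h chemical exposure (0.1% DMSO) was MTBE-extracted, and 11-deoxycortisol quantified by reverse-phase HPLC-MS/MS. Fitting was bidirectional against DMSO.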

[8] = CEETOX_H295R_OHPREG_noMTC: CeeTox H295R High-throughput Steroidogenesis Assay for OH-Pregnenolone (OHPREG), maximum tolerated concentration (MTC) filtered results only (AID 2283912; active means hit-call score of the fitted dose curve at least 0.9, where 1 is the maximum; inactive means score below 0.9); settings: actives raise or lower the signal
Method in brief: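 H295R human adrenal cells, forskolin-prestimulated (10 uM, 48 h), then exposed to test chemical in 0.1% DMSO for 48 h. 17alpha-hydroxypregnenolone in medium measured by HPLC-MS/MS after MTBE extraction; bidirectional fit versus DMSO, concentrations not MTC-filtered.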

[9] = CEETOX_H295R_OHPROG_noMTC: CeeTox H295R High-throughput Steroidogenesis Assay for OH-Progesterone (OHPROG), maximum tolerated concentration (MTC) filtered results only (AID 2283914; active means hit-call score of the fitted dose curve at least 0.9, where 1 is the maximum; inactive means score below 0.9); settings: actives raise or lower the signal
Method in brief: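 H295R human adrenal cells prestimulated 48 h with 10 uM forskolin, then exposed 48 h to test chemical (0.1% DMSO final). Medium 17alpha-hydroxyprogesterone extracted with MTBE, quantified by HPLC-MS/MS; bidirectional fit versus DMSO, concentrations not MTC-filtered.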

[10] = CEETOX_H295R_CORTISOL_noMTC: CeeTox H295R High-throughput Steroidogenesis Assay for Cortisol, maximum tolerated concentration (MTC) filtered results only (AID 2283916; active means hit-call score of the fitted dose curve at least 0.9, where 1 is the maximum; inactive means score below 0.9); settings: actives raise or lower the signal
Method in brief: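 H295R adrenal cells were pre-stimulated 48 h with 10 uM forskolin, then exposed 48 h to test chemical in 0.1% DMSO. Medium cortisol was measured by MTBE extraction and HPLC-MS/MS; bidirectional fit versus DMSO, concentrations not MTC-filtered.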

[11] = CEETOX_H295R_CORTIC_noMTC: CeeTox H295R High-throughput Steroidogenesis Assay for Corticosterone (CORTIC), maximum tolerated concentration (MTC) filtered results only (AID 2283917; active means hit-call score of the fitted dose curve at least 0.9, where 1 is the maximum; inactive means score below 0.9); settings: actives raise or lower the signal
Method in brief: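 H295R, 10 uM forskolin prestim 48 h → test chem (0.1% DMSO final) 48 h → media MTBE extraction → HPLC-MS/MS corticosterone. Bidirectional fit vs DMSO baseline; no MTT-based MTC filtering.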

[12] = CEETOX_H295R_PROG_noMTC: CeeTox H295R High-throughput Steroidogenesis Assay for Progesterone (PROG), maximum tolerated concentration (MTC) filtered results only (AID 2283920; active means hit-call score of the fitted dose curve at least 0.9, where 1 is the maximum; inactive means score below 0.9); settings: actives raise or lower the signal
Method in brief: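 H295R human adrenal cells were prestimulated 48 h with 10 uM forskolin, then exposed 48 h to test chemical (0.1% DMSO final). Progesterone in medium was quantified by HPLC-MS/MS; bidirectional fitting versus DMSO, concentrations not MTC-filtered.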

[13] = CEETOX_H295R_DOC_noMTC: CeeTox H295R High-throughput Steroidogenesis Assay for DOC, maximum tolerated concentration (MTC) filtered results only (AID 2283918; active means hit-call score of the fitted dose curve at least 0.9, where 1 is the maximum; inactive means score below 0.9); settings: actives raise or lower the signal
Method in brief: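 H295R cells prestimulated 48 h with 10 uM forskolin, then exposed 48 h to test chemical (0.1% DMSO final). Medium 11-deoxycorticosterone extracted with MTBE, quantified by HPLC-MS/MS; bidirectional fit versus DMSO, concentrations not MTC-filtered.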

[14] = target: PGR (gene 5241) (UniProt P06401); test: TOX21_PR_BLA_Followup_Antagonist_ratio: Tox21 HEK293 Progesterone Receptor (PR) Antagonism Beta-lactamase Follow-Up Assay, Ratio (AID 2283934)
Sequence of PGR (gene 5241) (P06401 whole entry, looked up): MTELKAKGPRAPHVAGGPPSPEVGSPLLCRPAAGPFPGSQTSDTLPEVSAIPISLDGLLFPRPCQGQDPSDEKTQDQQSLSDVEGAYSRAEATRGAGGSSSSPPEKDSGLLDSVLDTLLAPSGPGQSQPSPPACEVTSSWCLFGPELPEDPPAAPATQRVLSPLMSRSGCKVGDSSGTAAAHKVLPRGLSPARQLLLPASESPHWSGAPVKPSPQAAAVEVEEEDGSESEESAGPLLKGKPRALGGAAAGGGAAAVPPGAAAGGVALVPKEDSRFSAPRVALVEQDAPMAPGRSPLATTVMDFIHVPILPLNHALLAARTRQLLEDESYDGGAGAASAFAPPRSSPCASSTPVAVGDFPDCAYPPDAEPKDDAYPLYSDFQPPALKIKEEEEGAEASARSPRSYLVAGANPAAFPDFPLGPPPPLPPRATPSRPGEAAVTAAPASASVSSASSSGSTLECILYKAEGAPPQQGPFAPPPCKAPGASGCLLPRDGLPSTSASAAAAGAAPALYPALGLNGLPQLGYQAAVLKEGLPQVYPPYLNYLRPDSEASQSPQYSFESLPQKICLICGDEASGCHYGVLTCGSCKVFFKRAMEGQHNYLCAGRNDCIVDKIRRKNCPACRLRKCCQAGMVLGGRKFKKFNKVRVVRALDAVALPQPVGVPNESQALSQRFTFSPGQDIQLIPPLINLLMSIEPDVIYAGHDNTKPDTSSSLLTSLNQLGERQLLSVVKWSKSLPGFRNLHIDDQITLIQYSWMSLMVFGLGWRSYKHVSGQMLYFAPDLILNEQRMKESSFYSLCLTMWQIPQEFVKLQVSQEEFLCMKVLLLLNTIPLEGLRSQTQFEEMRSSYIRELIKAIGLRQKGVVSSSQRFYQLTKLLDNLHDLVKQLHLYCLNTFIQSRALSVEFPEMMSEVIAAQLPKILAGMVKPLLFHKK
Method in brief: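 PR-UAS-bla HEK293T cells in medium with 2% charcoal-stripped FBS were treated with compounds plus 1 nM (final) promegestone (R5020) for 16 hr at 37C. LiveBLAzer B/G FRET substrate was then added for 2 h at room temperature; signal is cleaved/uncleaved substrate ratio versus DMSO.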

[15] = TOX21_PR_BLA_Followup_Agonist_viability: Viability Assessment in the Tox21 HEK293 Progesterone Receptor (PR) Agonism Beta-lactamase Follow-Up Assay (AID 2283935);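 further: signal loss means lower viability so actives are cytotoxic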
Method in brief: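 PR-UAS-bla HEK293T cells in 2% charcoal-stripped FBS medium, compound added after 6 hr plating, 16 hr at 37C/5% CO2. After bla FRET read, CellTiter-Glo added; luminescence read after 30 min at room temperature; signal loss marks cytotoxicity.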

[16] = TOX21_PR_BLA_Followup_Antagonist_viability: Viability Assessment in the Tox21 HEK293 Progesterone Receptor (PR) Antagonism Beta-lactamase Follow-Up Assay (AID 2283936);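 further: hits lower the luminescence signal meaning cytotoxicity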
Method in brief: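 PR-UAS-bla HEK293T cells (3,000/well, 2% charcoal-stripped FBS) given compound plus R5020 agonist, 16 h at 37C. CellTiter-Glo added after bla read, 30 min at room temperature; luminescence loss indicates cytotoxicity.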

[17] = target: PGR (gene 5241) (UniProt P06401); test: TOX21_PR_LUC_Followup_Antagonist: Tox21 HEK293 Progesterone Receptor (PR) Antagonism Luciferase Follow-Up Assay (AID 2283938);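 further: curve fitted upward as signal gain over DMSO baseline despite antagonist label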
Method in brief: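 Luminescence from ONE-Glo was measured 30 min after reagent addition, following 16 h exposure of HEK293-PR-A-luc cells (3,000/well, plated 5 h earlier) to DMSO-dissolved compounds at 37C; DMSO served as baseline.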

Measured: AC50

CC(C)(OOC(C)(C)c1ccccc1)c1ccccc1
inactive: [1] | [2]

CCCCC(CC)COC(=O)c1ccc(C(=O)OCC(CC)CCCC)c(C(=O)OCC(CC)CCCC)c1 (stereo not given)
inactive: [3] | [4] | [5] | [6]

CC(C)(O)c1cnn2c(-c3ccc(F)c(-c4c(F)cccc4C#N)c3)cnc2n1
inactive: [1] | [2]

c1ccc2c(c1)oc1ccccc12
inactive: [1] | [2]

CCC(C)c1ccc(O)cc1 (stereo not given)
inactive: [3] | [4] | [5] | [6] | [1] | [2]

Nc1ccc(Cl)cc1N
inactive: [2]
active: [1] 50 µM

Brc1ccc(Oc2ccccc2)cc1
inactive: [1] | [2] | [7] | [8] | [9] | [10] | [11] | [12]

O=[N+]([O-])C(Br)(CO)CO
inactive: [2]

CCNS(=O)(=O)C(F)(F)C(F)(F)C(F)(F)C(F)(F)C(F)(F)C(F)(F)C(F)(F)C(F)(F)F
inactive: [1] | [2]

[Cl-].[Cl-].[Hg+2]
active: [1] 7.02 µM | [2] 39.4 µM

Oc1ccc2ccc3cccc4ccc1c2c34
active: [3] 151 µM | [5] 22.7 µM
inactive: [5] | [1] | [2]

CN(C)c1ccc(C(=O)c2ccc(N(C)C)cc2)cc1
inactive: [1] | [2]

C=CCc1ccc2c(c1)OCO2
inactive: [7] | [8] | [9] | [10] | [11] | [13] | [12]

CCCCOC(=O)c1ccccc1C(=O)OCc1ccccc1
not listed: [3] | [4]
inactive: all other assays above
